Source: PubChem BioAssay (NCATS)
Values without a mark were called inactive. The source made the active and inactive calls. The call rests on the fitted dose curve; in most records, active means well fitted activation curve with a large enough effect; inconclusive means small, poorly fitted or top-dose-only effect; inactive means flat fitted curve, though single readings scatter.

experiment: Cellular Toxicity (caspase-3) HepG2 (AID 654); conditions: HepG2 caspase-3 activation, luminescence, 0% = DMSO only, 100% = tamoxifen; series mostly up to 92.2 µM; caspase-3 activation: at the top concentration;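 further: cells exposed to compound for 16 hours before reading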
Description: NIH Chemical Genomics Center [NCGC]
NIH Molecular Libraries Screening Centers Network [MLSCN]
National Institutes of Environmental Health Sciences [NIEHS]
National Toxicology Program [NTP]
We have developed a 1536-well cell-based assay for quantitative high throughput screening (qHTS) against a number of cell lines to determine in vitro caspase 3/7 of small molecules. This particular assay uses the HepG2 cell line which is derived from human hepatocellular carcinoma.
NCGC Assay Protocol Summary:
The Caspase-Glo 3/7 assay (Promega) is a homogeneous method to measure caspase-3 and caspase-7 activities in cultured cells. The quantitation of caspase 3/7 activity is based on the cleavage of a peptide-aminoluciferin substrate. After caspase cleaves the substrate the free aminoluciferin is liberated and serves as the substrate of luciferase, which generates the light. The luminescent signal is proportional to amount of caspase 3/7 activity present.
Using the Caspase-Glo 3/7 assay, the amount of caspase 3/7 activity was measured in the HepG2 cell line with complete culture medium following compound treatment for 16 hours. The assay was performed in opaque white 1536-well plates. In the screen, tamoxifen and doxorubicin were used as positive controls. Library compounds were measured for their ability to cause the activation of caspase 3/7 in the cell line, as reflected by an increase in luminescence signal, in a concentration-dependent manner. Data were normalized to the controls for basal activity (DMSO only) and 100% stimulation (100 uM tamoxifen). AC50 values were determined from concentration-response data modeled with the standard Hill equation.
qHTS protocol for caspase 3/7 assay in HepG2 cells
[Step] [Parameter] [Value] [Description]
1. Reagent; 5 uL; 1500 HepG2 cells/well
2. Time; 5 hr; 37 °C incubation
4. Controls; 23 nL; Tamoxifen 0.23 uM to 100 uM & Doxorubicin 7.0 pM to 100 uM
5. Time; 16 hr; 37 °C incubation
6. Reagent; 5 uL; Caspase-Glo 3/7 reagent
7. Time; 20 min; Room Temperature
8. Detection; Luminescence; Viewlux plate reader
Keywords: caspase 3/7, apoptosis, HepG2 cell line, luminescence, NTPHTS, NTPHTS_NCGC, NIEHS, EPA, DSSTox, MLSMR, MLSCN, NIH Roadmap, qHTS, NCGC

Compared with `Nc1nccs1`, `Cc1ncc[nH]1` is lower in “caspase-3 activation” value: 0.563% for the first, -0.41% for the second.

Going from `OC[C@H]1O[C@@H]2O[C@H]3[C@H](O)[C@@H](O)[C@@H](O[C@H]4[C@H](O)[C@@H](O)[C@@H](O[C@H]5[C@H](O)[C@@H](O)[C@@H](O[C@H]6[C@H](O)[C@@H](O)[C@@H](O[C@H]7[C@H](O)[C@@H](O)[C@@H](O[C@H]1[C@H](O)[C@H]2O)O[C@@H]7CO)O[C@@H]6CO)O[C@@H]5CO)O[C@@H]4CO)O[C@@H]3CO` to `C[C@H]1O[C@@H](O[C@H]2[C@@H](O)C[C@H](O[C@H]3[C@@H](O)C[C@H](O[C@H]4CC[C@@]5(C)[C@H](CC[C@@H]6[C@@H]5C[C@@H](O)[C@]5(C)[C@@H](C7=CC(=O)OC7)CC[C@]65O)C4)O[C@@H]3C)O[C@@H]2C)C[C@H](O)[C@@H]1O`, the “caspase-3 activation” value falls from 0.62% to -2.01%.

First: CC[C@H]1OC(=O)[C@H](C)[C@@H](O[C@H]2C[C@@](C)(OC)[C@@H](O)[C@H](C)O2)[C@H](C)[C@@H](O[C@@H]2O[C@H](C)C[C@H](N(C)C)[C@H]2O)[C@](C)(O)C[C@@H](C)CN(C)[C@H](C)[C@@H](O)[C@]1(C)O
Second: C[C@H](CCC(=O)O)[C@H]1CC[C@H]2[C@@H]3[C@H](O)C[C@@H]4C[C@H](O)CC[C@]4(C)[C@H]3C[C@H](O)[C@]12C
The “caspase-3 activation” value of the first is higher: 0.249% for the first, -0.111% for the second.

Going from `C=C1C(CCl)(CCl)C2(Cl)C(Cl)C(Cl)C1(Cl)C2(Cl)Cl` (configuration not stated) to `O=c1n(CC2CO2)c(=O)n(CC2CO2)c(=O)n1CC1CO1` (configuration not stated), the “caspase-3 activation” value rises from 3.31% to 21.2%.

First: c1ccc2ccccc2c1
Second: [O-][N+](=Nc1ccccc1)c1ccccc1
The “caspase-3 activation” value of the first is lower: -0.58% for the first, 1.09% for the second.

First: C[C@H](CCC(=O)O)[C@H]1CC[C@H]2[C@@H]3CC[C@@H]4C[C@H](O)CC[C@]4(C)[C@H]3C[C@H](O)[C@]12C
Second: CC1=CCC2CC1C2(C)C (configuration not stated)
The “caspase-3 activation” value of the first is lower: -0.319% for the first, 0.611% for the second.

First: Oc1ccc(/C=C/c2cc(O)cc(O)c2)cc1
Second: Oc1cccc(O)c1O
The “caspase-3 activation” value of the first is lower: -3.55% for the first, -1.19% for the second.

Going from `CC/C=C\C/C=C\C/C=C\CCCCCCCC(=O)O` to `C/C=C/C=C/C(=O)O`, the “caspase-3 activation” value rises from -0.414% to 0.356%.

Going from `CCOC(C)OCC` to `CCCCC`, the “caspase-3 activation” value falls from 0.403% to -0.0923%.

Compared with `Cc1ccc(S(=O)(=O)O)cc1C`, `COC(=O)c1ccccc1O` is higher in “caspase-3 activation” value: 0.465% for the first, 1.52% for the second.

Compared with `CO/N=C(/C(=O)N[C@@H]1C(=O)N2C(C(=O)O)=C(COC(N)=O)CS[C@H]12)c1ccco1`, `Nc1ncnc2c1ncn2[C@H]1CC[C@@H](CO)O1` is higher in “caspase-3 activation” value: 0.195% for the first, 1.27% for the second.

Compared with `CC(C)O`, `CO` is higher in “caspase-3 activation” value: -0.641% for the first, -0.124% for the second.

First: Nc1ccc(N=Nc2ccccc2)c(N)n1
Second: OCc1ccccc1
The “caspase-3 activation” value of the first is lower: -1.68% for the first, -0.0754% for the second.

Going from `O=P(O)(O)O` to `OB(O)O`, the “caspase-3 activation” value rises from -0.505% to -0.356%.

First: NCCN
Second: NC(N)=O
The “caspase-3 activation” value of the first is higher: 0.505% for the first, -0.236% for the second.

Compared with `O.O.O.O.O.O.O.O=S(=O)([O-])[O-].[Co+2]`, `CC1=CC(=O)NS(=O)(=O)O1` is lower in “caspase-3 activation” value: -0.891% for the first, -0.922% for the second.

Compared with `ClC(Cl)Cl`, `OCl` is higher in “caspase-3 activation” value: 0.00837% for the first, 0.0689% for the second.

In the case of `CC(C)(C)CC(C)(C)c1ccc(OCCO)cc1`, the “caspase-3 activation” value is reported as -1.06%.

With `OCC(O)CO` the outcome was “inactive”.
For `CCCCO`, the outcome was “inactive”.
